Assay results from the supplement of paper PMC8728848.
This excerpt belongs to a sample that is enriched for the strongest signals.

Key:
Assay in all cases: glycan array binding signal (z-score within array); higher = stronger binding
Settings in all cases: glycan notation: IUPAC condensed, linker removed
Glc(a1-4)Glc = biological target: Glc(a1-4)Glc
Outline: (§1)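 The binding signal is a Z-score computed within each array and averaged over linkers. Arrays of the same protein sequence at different concentrations or buffers were also averaged together. Data originate from 3228 arrays in the Consortium for Functional Glycomics database, kept only where the protein sequence was available.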

Glc(b1-4)Glc = biological target: Glc(b1-4)Glc
Outline: as §1

GlcA(b1-6)Gal = biological target: GlcA(b1-6)Gal
Outline: as §1

[1] = biological target: GlcA3S(b1-3)Gal(b1-4)GlcNAc(b1-2)Man
Outline: as §1

[2] = biological target: GlcNAc(b1-2)Man(a1-3)[GlcNAc(b1-4)][GlcNAc(b1-2)Man(a1-6)]Man(b1-4)GlcNAc(b1-4)[Fuc(a1-6)]GlcNAc
Outline: as §1

[3] = biological target: GlcNAc(b1-3)Gal(b1-4)GlcNAc(b1-3)Gal(b1-4)GlcNAc
Outline: as §1

[4] = biological target: GlcNAc(b1-3)Gal(b1-4)GlcNAc(b1-3)Gal(b1-4)GlcNAc(b1-2)Man(a1-3)[GlcNAc(b1-3)Gal(b1-4)GlcNAc(b1-3)Gal(b1-4)GlcNAc(b1-2)Man(a1-6)]Man(b1-4)GlcNAc(b1-4)[Fuc(a1-6)]GlcNAc
Outline: as §1

[5] = biological target: GlcNAc(b1-3)Gal(b1-4)GlcNAc(b1-3)Gal(b1-4)GlcNAc(b1-3)Gal(b1-4)GlcNAc(b1-2)Man(a1-3)[GlcNAc(b1-3)Gal(b1-4)GlcNAc(b1-3)Gal(b1-4)GlcNAc(b1-3)Gal(b1-4)GlcNAc(b1-2)Man(a1-6)]Man(b1-4)GlcNAc(b1-4)GlcNAc
Outline: as §1

[6] = biological target: GlcNAc(b1-3)Gal(b1-4)GlcNAc(b1-3)Gal(b1-4)GlcNAc(b1-3)Gal(b1-4)GlcNAc(b1-3)Gal(b1-4)GlcNAc(b1-2)Man(a1-3)[GlcNAc(b1-3)Gal(b1-4)GlcNAc(b1-3)Gal(b1-4)GlcNAc(b1-3)Gal(b1-4)GlcNAc(b1-3)Gal(b1-4)GlcNAc(b1-2)Man(a1-6)]Man(b1-4)GlcNAc(b1-4)GlcNAc
Outline: as §1

[7] = biological target: GlcNAc(b1-4)GlcNAc(b1-4)GlcNAc(b1-4)GlcNAc(b1-4)GlcNAc
Outline: as §1

Man(a1-6)Man = biological target: Man(a1-6)Man
Outline: as §1

[8] = biological target: Neu5Ac(a2-3)Gal(b1-3)GlcNAc
Outline: as §1

[9] = biological target: Neu5Ac(a2-3)Gal(b1-4)GlcNAc(b1-2)Man
Outline: as §1

[10] = biological target: Neu5Ac(a2-3)Gal(b1-4)GlcNAc(b1-3)Gal(b1-4)GlcNAc(b1-2)Man(a1-3)[Neu5Ac(a2-3)Gal(b1-4)GlcNAc(b1-3)Gal(b1-4)GlcNAc(b1-2)Man(a1-6)]Man(b1-4)GlcNAc(b1-4)GlcNAc
Outline: as §1

[11] = biological target: Neu5Ac(a2-3)Gal(b1-4)GlcNAc(b1-3)Gal(b1-4)GlcNAc(b1-3)[Neu5Ac(a2-3)Gal(b1-4)GlcNAc(b1-3)Gal(b1-4)GlcNAc(b1-6)]GalNAc
Outline: as §1

[12] = biological target: Neu5Ac(a2-3)Gal(b1-4)[Fuc(a1-3)]GlcNAc(b1-2)Man
Outline: as §1

[13] = biological target: Neu5Ac(a2-3)Gal(b1-4)[Fuc(a1-3)]GlcNAc(b1-6)[Neu5Ac(a2-3)Gal(b1-3)]GalNAc
Outline: as §1

[14] = biological target: Neu5Ac(a2-3)Gal6S(b1-4)GlcNAc
Outline: as §1

Neu5Ac(a2-3)GalNAc = biological target: Neu5Ac(a2-3)GalNAc
Outline: as §1

[15] = biological target: Neu5Ac(a2-3)[Neu5Ac(a2-6)]GalNAc
Outline: as §1

[16] = biological target: Neu5Ac(a2-6)Gal(b1-4)GlcNAc(b1-2)Man
Outline: as §1

[17] = biological target: Neu5Ac(a2-6)Gal(b1-4)GlcNAc(b1-2)Man(a1-3)[Gal(b1-4)GlcNAc(b1-2)Man(a1-6)]Man(b1-4)GlcNAc(b1-4)GlcNAc
Outline: as §1

[18] = biological target: Neu5Ac(a2-6)Gal(b1-4)GlcNAc(b1-3)Gal(b1-4)[Fuc(a1-3)]GlcNAc(b1-3)Gal(b1-4)[Fuc(a1-3)]GlcNAc
Outline: as §1

[19] = biological target: Neu5Ac(a2-6)GalNAc(b1-4)GlcNAc6S
Outline: as §1

[20] = biological target: Neu5Ac(a2-8)Neu5Ac(a2-8)Neu5Ac(a2-8)Neu5Ac(a2-3)[GalNAc(b1-4)]Gal(b1-4)Glc
Outline: as §1

[21] = biological target: Neu5Gc(a2-3)Gal(b1-3)GlcNAc
Outline: as §1

[22] = biological target: Neu5Gc(a2-3)Gal(b1-4)GlcNAc
Outline: as §1

[23] = biological target: Neu5Gc(a2-3)Gal(b1-4)GlcNAc(b1-3)Gal(b1-4)GlcNAc(b1-2)Man(a1-3)[Neu5Gc(a2-3)Gal(b1-4)GlcNAc(b1-3)Gal(b1-4)GlcNAc(b1-2)Man(a1-6)]Man(b1-4)GlcNAc(b1-4)GlcNAc
Outline: as §1

B1: Nc3LysM-2 (protein)
chain: AHVLQARQSVSCDFATAANTGDTCASFAAAWGITEAAFAKLNPGVSCPGNLIAGSEYCVIGTVSTGAPTTTKAATTSTTPPTTTTTTKATTLSTSTTSVSPTGPSPQMPSITSTCNKFYQVQSGDGCWSIEQAQGVSASDFMAWNKAVDAQCDNLWLGYYVCVGVKGGSSPPPTTTTKPASSSAPTPQMPNTVSNCKKFHKVVSGDGCWAIEQAAGISASDFAKWNPYVDAACDNLWLGYYVCIGV
glycan array binding signal (z-score) (Glc(a1-4)Glc): -0.04
glycan array binding signal (z-score) (Glc(b1-4)Glc): -1.11
glycan array binding signal (z-score) (GlcA(b1-6)Gal): 2.36
glycan array binding signal (z-score) [1]: 0.714
glycan array binding signal (z-score) [2]: -0.543
glycan array binding signal (z-score) [3]: 0.247
glycan array binding signal (z-score) [4]: 3.4
glycan array binding signal (z-score) [5]: -0.959
glycan array binding signal (z-score) [6]: -0.307
glycan array binding signal (z-score) [7]: 3.61
glycan array binding signal (z-score) (Man(a1-6)Man): 0.852
glycan array binding signal (z-score) [8]: 0.767
glycan array binding signal (z-score) [9]: 0.06
glycan array binding signal (z-score) [10]: 4.26
glycan array binding signal (z-score) [11]: -0.674
glycan array binding signal (z-score) [12]: -0.075
glycan array binding signal (z-score) [13]: 2.08
glycan array binding signal (z-score) [14]: -0.155
glycan array binding signal (z-score) (Neu5Ac(a2-3)GalNAc): -1.24
glycan array binding signal (z-score) [15]: 0.668
glycan array binding signal (z-score) [16]: 0.422
glycan array binding signal (z-score) [17]: -0.256
glycan array binding signal (z-score) [18]: 0.118
glycan array binding signal (z-score) [19]: -2.04
glycan array binding signal (z-score) [20]: 0.938
glycan array binding signal (z-score) [21]: 0.959
glycan array binding signal (z-score) [22]: -0.122
glycan array binding signal (z-score) [23]: -0.459
